Source: PubChem
Rows were chosen to be rich in hits. Some 11% of all compounds tested hit in one or more screens of this group.
IMPase Li inh: qHTS Assay for Identifying the Cell-Membrane Permeable IMPase Inhibitors: Potentiation with Lithium | AID 1457, 2008 | 210,000 tested, 0.35% active | Potency, µM (series often up to 59.4 µM), for inactives: at the top dose activity, negative = IMPase inhibition, most hits filed as inhibitors | CHO-M1 cells, IP1 TR-FRET (IP-One), carbachol + lithium;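 further: IP1 builds up when IMPase is blocked and the TR-FRET signal falls; potency means the concentration at half of the fitted maximal effect; plate controls were basal vehicle for no effect and high inhibitor control for full effect; nearly all actives have a fitted effect of over 50% in size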
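Readout is a homogeneous TR-FRET IP1 immunoassay (Ex 320, Em 665 and 620), where raised cytosolic IP1 lowers signal. Cells were CHO-M1 treated 30 min at 37C with test compounds plus a little lithium; AC50 values came from Hill-equation fitting.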
HPGD inh: qHTS Assay for Inhibitors of HPGD (15-Hydroxyprostaglandin Dehydrogenase). 15-hydroxyprostaglandin dehydrogenase [NAD(+)] (Homo sapiens), P15428. purified HPGD, NADH fluorescence kinetic, PGE2 substrate. Potency, µM, inactives show at the top dose activity change, negative = inhibition, hits mostly inhibitors. 150,000 tested, 4.3% active; active means well fitted inhibition curve with a large enough effect, not every such curve was filed as active; inconclusive means small, poorly fitted or top-dose-only effect, or another doubt; inactive means no such curve, though single readings can be large or run the other way; further: potency means the concentration at half of the fitted maximal effect
Target sequence (P15428 whole entry, looked up): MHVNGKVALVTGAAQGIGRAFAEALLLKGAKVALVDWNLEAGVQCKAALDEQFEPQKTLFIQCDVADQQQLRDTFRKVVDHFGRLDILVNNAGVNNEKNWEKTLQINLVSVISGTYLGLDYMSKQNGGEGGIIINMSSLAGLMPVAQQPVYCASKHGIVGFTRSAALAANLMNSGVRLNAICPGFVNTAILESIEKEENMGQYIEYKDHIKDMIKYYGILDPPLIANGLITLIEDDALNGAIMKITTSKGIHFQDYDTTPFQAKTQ
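20 nM HPGD preincubated 15 min at room temperature with compound in 50 mM Tris-HCl pH 8, 0.01% Tween 20. Started with 1 mM NAD+ and 30 uM prostaglandin E2; NADH fluorescence (360/450 nm) read 5 times over 30-s intervals, last minus first.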
PNC assembly inh: High Content Assay for Compounds that inhibit the Assembly of the Perinucleolar Compartment | activity change (PNC), negative = inhibition, % at 10 µM | PC3M PTB-GFP, PNC prevalence imaging, 16 h; active compounds read low | 140,000 tested, 3.1% active;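 active means readout at or below -70, meaning at least 70% loss of cells showing the perinucleolar compartment, a nuclear body marking cancer cells; inconclusive means readout between -30 and a set limit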;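 further: plate controls were DMSO wells for no effect and camptothecin positive control wells for full effect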
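Compounds are pinned in duplicate onto adhered PC3M cells stably expressing GFP-tagged PTB and incubated 16 h at 37 C. Cells are then fixed, nuclei stained with Hoechst, and PNC-positive cells counted.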
IMPase inh: qHTS Assay for Identifying the Cell-Membrane Permeable IMPase Inhibitors; Inositol monophosphatase 1 (Rattus norvegicus), P97697; CHO-M1 cells, IP1 accumulation, HTRF TR-FRET ratio; inhibition (IP1 accumulation), % at 46.1 µM; 120,000 tested, under 10 active; AID 901, 2007; active means well fitted curve in the direction sought with a large enough effect in the signal ratio, not every such curve was filed as active; inconclusive means small, poorly fitted or top-dose-only effect, or a change in a side signal; inactive means no such curve, though single readings can be large or run the other way; the % refers to the signal ratio;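 further: cells stimulated with carbachol in lithium chloride buffer; plate controls were DMSO basal wells for no effect and reference inhibitor wells for full effect; higher means more IMPase inhibition seen as more IP1 and lower FRET ratio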
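Cellular IMPase inhibition is scored as a rise in cytosolic IP1, detected by competitive TR-FRET between d2-labelled IP1 and a europium anti-IP1 antibody. M1-expressing CHO cells were stimulated with carbachol for 30 min at 37C, with lithium (50 mM LiCl) present in the buffer.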
ALDH1A1 block: qHTS Assay for Inhibitors of Aldehyde Dehydrogenase 1 (ALDH1A1) | Purified ALDH1A1, NADH fluorescence, propionaldehyde substrate | Potency, µM (doses to about 75.3 µM), inactives show at the top dose activity, negative = inhibition, usual class: inhibitors | 220,000 tested, 7.3% active | AID 1030, 2008; active means well fitted inhibition curve with a large enough effect, not every such curve was filed as active; inconclusive means small, poorly fitted or top-dose-only effect, or another doubt; inactive means no such curve, though single readings can be large or run the other way;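 further: potency means the concentration at half of the fitted maximal effect; plate controls were no enzyme wells and a reference inhibitor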
NPSR antag: qHTS Assay for Antagonists of the Neuropeptide S Receptor: cAMP Signal Transduction; CHO-NPSR cells, cAMP TR-FRET, antagonist mode; Potency, µM (doses to about 38.3 µM), inactives show top-dose activity change, negative = inhibition, actives largely listed as inhibitors; 220,000 tested, 1% active; further: potency means the concentration at half of the fitted maximal effect; nearly all actives have a fitted effect of over 50% in size
Target sequence (Q6W5P4 whole entry, looked up): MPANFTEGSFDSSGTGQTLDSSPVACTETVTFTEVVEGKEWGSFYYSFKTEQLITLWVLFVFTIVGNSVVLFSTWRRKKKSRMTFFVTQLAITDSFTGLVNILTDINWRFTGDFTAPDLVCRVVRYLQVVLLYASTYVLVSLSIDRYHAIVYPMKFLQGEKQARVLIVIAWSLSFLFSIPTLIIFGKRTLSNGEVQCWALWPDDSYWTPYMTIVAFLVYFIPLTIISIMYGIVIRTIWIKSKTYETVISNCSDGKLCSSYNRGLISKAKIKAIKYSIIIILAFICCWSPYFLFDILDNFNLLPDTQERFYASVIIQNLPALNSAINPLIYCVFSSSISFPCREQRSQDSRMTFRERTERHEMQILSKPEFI
The depositor's hits bear a star; ? = inconclusive; nt = no result shown; [ ] = dose if it differs, or a comment. Unless noted, the call rests on the fitted dose curve; in most records, active means well fitted curve in the direction sought with a large enough effect; inconclusive means small, poorly fitted or top-dose-only effect, or another doubt; inactive means no such curve, though single readings can be large; an effect the other way counts as inactive or inconclusive. Unless noted, on the % scale 0 is the no-effect control and ±100 the full control effect.

SMILES	IMPase Li inh	HPGD inh	PNC assembly inh	IMPase inh	ALDH1A1 block	NPSR antag
Cc1ccccc1NS(=O)(=O)c1cc(S(C)(=O)=O)ccc1Cl	28%[38.3 µM]	-2%	17	6	20µM*	-11%[46.1 µM]
O=[N+]([O-])c1cc(CN2CCN(c3cccc(C(F)(F)F)c3)CC2)c2cccnc2c1O	-3%	nt	nt	nt	18µM*	4%
c1c2c(cc3sc(N4CCOCC4)nc13)OCO2	-1%[38.3 µM]	28µM*	-6	-1	10µM*	-6%[46.1 µM]
CCN(CC)Cc1cc2ccccc2c2c1COC2	12%[38.3 µM]	-2%	-2	7	-1%	15%[7.67 µM]
COCC(=O)N1CCC2(CC1)CCN(c1ccc(-c3ccccc3)cc1)CC2	14%	-18%	nt	nt	?	nt
COc1ccccc1Nc1ccc(C(=O)NC2CCCCC2)cn1	22%[38.3 µM]	16µM*	-23	-2	21%	-18%[46.1 µM]
CCOC(=O)C1=C(c2ccccc2)NC(=O)NC1c1ccc(OC)cc1 (centres undefined)	5%	nt	nt	nt	-14%	2%
CCCOc1cccc(C(=O)NC(=S)Nc2cccc(C(F)(F)F)c2)c1	15%[38.3 µM]	-18%	?	1	18µM*	?
Cc1occc1C(=O)NNC(=O)C1CCCC1	4%	nt	nt	nt	5%	13%
COc1cc(/C=C(/NC(=O)c2ccccc2)C(=O)Nc2ccccc2)c([N+](=O)[O-])cc1OC	?	-3%	110	-13	-15%	?
CS(=O)(=O)c1ccc(Cl)c(NC(=O)CCl)c1	-6%	nt	nt	nt	3.2µM*	19%
C/C(=N\N=C1\NC(=O)CC(C(=O)O)S1)c1cccs1 (centres undefined)	-11%[38.3 µM]	-21%	-106*	-1	-6%	-6%[46.1 µM]
Cc1ccc(O)c(C(=O)CC(=O)c2cccc(F)c2)c1	10%[38.3 µM]	22µM*	?	-6	-8%	?
Nc1nc2c(ncn2C2OC(COC(=O)c3ccccc3)C(OC(=O)c3ccccc3)C2OC(=O)c2ccccc2)c(=O)[nH]1 (centres undefined)	0%	-4%	nt	nt	2%	nt
CCc1ccc2oc(C(=O)NCc3ccncc3)c(C)c2c1	10%	?	?	4	?	6%
Cc1ccc(-c2nn(-c3ccccc3)cc2/C=N/NC(=O)c2ccc(Br)o2)cc1	19%[38.3 µM]	?	-9	12	?	7.9µM*
Cc1ccc(N=C2NC(=O)c3cc([N+](=O)[O-])ccc32)cc1	13µM*	-1%	58	?	3%	-52%
O=C(Nc1cccn(Cc2ccc(F)cc2)c1=O)NC1CCCCC1	7%[38.3 µM]	-19%	29	0	?	-11%[46.1 µM]
COc1cccc(N=Nc2c(=O)[nH]n3c(=O)cc(C)[nH]c23)c1	41%[38.3 µM]	14µM*	-7	?	-11%	-23%[46.1 µM]
Cc1[nH]c2ccc(F)cc2c1CCN(Cc1cccnc1)C(=S)Nc1ccccc1	15%	nt	nt	nt	-11%	-58%
COC(=O)c1c(NC(=O)c2ccco2)sc2c1CCC2	5%[38.3 µM]	?	-24	4	?	-17%[46.1 µM]
CC(C)c1cc(NC(=O)CSc2nnc(-c3ccccc3F)n2C)on1	3%[38.3 µM]	-1%	-100*	3	?	-4%[46.1 µM]
COc1ccc(/C=C(/NC(=O)c2ccccc2)C(=O)N/N=C/c2ccc3c(c2)OCO3)cc1OC	-14%[38.3 µM]	32µM*	60	-2	-2%	?
CN(C)/C=C1\C(=O)N(c2ccc(Cl)cc2)CS1(=O)=O	-8%[38.3 µM]	16µM*	?	10	5%	-12%[46.1 µM]
CCCCNC(=O)CN(C1CCCCC1)S(C)(=O)=O	19%[38.3 µM]	-1%	-12	-5	2%	-5%[46.1 µM]
SMILES	IMPase Li inh	HPGD inh	PNC assembly inh	IMPase inh	ALDH1A1 block	NPSR antag
C=CCSc1nc2c(c(=O)[nH]c(=O)n2C)n1C(C)C	6%[38.3 µM]	18µM*	-8	4	3.2µM*	-6%[46.1 µM]
COc1ccc(CNC(=O)C(C)N=C2NS(=O)(=O)c3ccccc32)cc1OC (centres undefined)	-16%[38.3 µM]	1%	4	-2	9%	1%[46.1 µM]
CC(C)c1ccc(SCc2noc(C(=O)NCC3CCCO3)c2C(=O)O)cc1 (centres undefined)	-6%[38.3 µM]	7.9µM*	34	9	?	-4%[46.1 µM]
OCCN1CCN(C(=S)c2ccc(Cl)cc2)CC1	6%[38.3 µM]	16µM*	?	-9	16µM*	1%[46.1 µM]
N#C/C(=N\Nc1ccccc1Cl)C(=O)c1ccccc1	29%[38.3 µM]	28µM*	26	7	-67%	3%[46.1 µM]
CSc1ccccc1NC(=O)CSc1nnnn1-c1ccccc1SC	26%[38.3 µM]	-13%	?	?	11µM*	-9%[46.1 µM]
CCOc1cccc(C2NC(=S)NC(C)=C2C(=O)Nc2ccccc2)c1 (centres undefined)	6%	-4%	-24	nt	2.2µM*	8%
COc1cccc(NC(=O)CC2(CC(=O)O)CCCC2)c1	6%[38.3 µM]	?	12	10	20%	-2%[46.1 µM]
CCOc1ccccc1NC(=O)CC1Nc2ccccc2NC1=O (centres undefined)	2%	?	93	4	-8%	-13%
Cc1ccc(OCCN2C(=O)c3ccccc3C2=O)c([N+](=O)[O-])c1	15%	-22%	-14	nt	?	-7%
O=C(CSc1ncn[nH]1)c1cccc([N+](=O)[O-])c1	0%	?	10	nt	?	9%
COC(=O)c1ccc(CSc2nc3ccccc3s2)o1	10%	-18%	?	0	-15%	-18%[46.1 µM]
CC(C)CN1CCC2(CC1)CCN(C(=O)c1cnccn1)CC2	-9%	-4%	nt	nt	6%	nt
CCOc1ccc(C(=O)c2cc3ccc(O)cc3oc2=O)cc1	0%	nt	nt	nt	21%	-31%
Nc1cc(Cl)ccc1Oc1ccc(Cl)cc1	3%[38.3 µM]	22µM*	3	-2	1.6µM*	-7%[46.1 µM]
CCS(=O)(=O)Nc1ccc(C(=O)OC)cc1	18%[38.3 µM]	14µM*	0	0	-1%	-7%[46.1 µM]
O=C(Nc1cccnc1)c1ccc2nc(-c3ccccc3)c(-c3ccccc3)nc2c1	17%	nt	nt	nt	18µM*	-46%
COC(=O)c1[nH]c2cccc(OC)c2c1NC(=O)CCN1CCSCC1	nt	nt	nt	nt	?	5%
CSc1ccccc1-n1nnnc1SCC(=O)Nc1ccccc1C	40%[38.3 µM]	0%	-14	-1	13µM*	-19%[46.1 µM]
Cn1nc(CC(=O)NC2CCCCCC2)c2ccccc2c1=O	23%[38.3 µM]	-12%	8	2	?	-2%[46.1 µM]
Cc1cc(/C=C(\C#N)C(=O)Nc2ccc(Cl)cc2)c(C)n1-c1ccc(N2CCOCC2)c([N+](=O)[O-])c1	6%	-6%	?	nt	?	-5%
CCC(=O)Nc1cc2c(C)cc(=O)oc2cc1C	-5%[38.3 µM]	?	-10	8	?	-6%[46.1 µM]
CNc1cc([N+](=O)[O-])ccc1N/C=C/C(=O)c1ccc2c(c1)OCO2	-2%	-16%	-118*	nt	13µM*	-16%
